Nine compounds from PubChem BioAssay (Tox21) can be followed below.

Values without a mark were called inactive. Records with an inconclusive call do not appear. Activity calls are given as the source filed them. Unless noted, the call rests on the fitted dose curve; in most records, active means well fitted curve in the direction sought with a large enough effect in the repeat runs; inconclusive means weak or mixed curves; inactive means no such curve, though single readings can be large; an effect the other way counts as inactive or inconclusive.

Assay [1] can be described thus: qHTS assay to identify small molecule antagonists of the sonic hedgehog signaling (Shh) pathway (AID 1259369; calls by dose curve; further: nearly all actives have a fitted effect of over 45% in size; further: potency means the concentration at half of the fitted maximal effect). The gist of the method:
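Cells are plated and held 4hr at 37 C, compounds (DMSO) are pinned in, conditioned medium is added to stimulate the pathway, and after 24hr luciferase reagent is added for 30min before luminescence is read.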
A general note: In qHTS, concentration-response curves come from the screen itself.

Assay [2] in a line: qHTS assay to identify small molecule agonists of the androgen receptor (AR) signaling pathway in the presence of an antagonist - cell viability counter screen (AID 1259379). Further: nearly all actives have a fitted effect of over 25% in size. Further: potency means the concentration at half of the fitted maximal effect. The gist of the method: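 Cytotoxicity is assessed by CellTiter-Fluor in MDA-kb2 cells carrying an MMTV-driven luciferase reporter. Cells receive 3.0uM nilutamide plus compounds at 15 concentrations and incubate 16 hr at 37C without CO2 before fluorescence reading.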

Assay [3] can be described thus: qHTS assay to identify small molecule agonists of the estrogen receptor beta (ER-beta) signaling pathway - cell viability counter screen (AID 1259380). Further: nearly all actives have a fitted effect of over 30% in size. Further: potency means the concentration at half of the fitted maximal effect. A digest of the protocol: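 Cytotoxicity is measured in parallel with the reporter screen: after 16 hr compound exposure at 37C and a 2 hr LiveBLAzer step, CellTiter-Glo is added to the same ER-beta-UAS-bla HEK293T wells and luminescence read after 30 min.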

The nature of assay [4]: qHTS assay to identify small molecule antagonists of the estrogen receptor beta (ER-beta) signaling pathway - cell viability counter screen (AID 1259382).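 Further: HEK293T cells carrying ER-beta-UAS-bla reporter stimulated with estradiol; series mostly up to about 92 µM; nearly all actives have a fitted effect of over 55% in size.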 A digest of the protocol:
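Cytotoxicity counter screen multiplexed with the beta-lactamase antagonist assay: GripTite HEK293T ER-beta-bla cells were treated 16 hr with test chemicals in the presence of 1nM 17-beta-estradiol, and viability was measured by CellTiter-Glo.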

The target of assay [5] is Estrogen receptor (Homo sapiens) (UniProt P03372). Description: qHTS assay to identify small molecule agonists of the estrogen receptor alpha (ER-alpha) signaling pathway in the presence of an antagonist (AID 1259383; calls by dose curve; further: top concentration of the series differs between compounds; nearly all actives have a fitted effect of over 15% in size). A digest of the protocol:
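Agonist-mode confirmation in the presence of the ER antagonist ICI-182,780 at 10.0nM final. Breast-derived VM7Luc4E2 reporter cells were exposed to compounds for 22hr, and ERE-driven luciferase was quantified by luminescence.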

The nature of assay [6]: qHTS assay to identify small molecule agonists or antagonists of the thyroid stimulating hormone receptor (TSHR) signaling pathway - wild type cell line counter screen (AID 1259384; calls by dose curve). The gist of the method:
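Wild-type Hek293 cells, 800/well, 18 h at 37C, then compound with Ro20-1724 for 30 min RT. cAMP by HTRF (cAMP-d2/anti-cAMP cryptate), 1 h RT, fluorescence read. 15 concentrations, triplicates.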

Assay [7] addresses Thyrotropin receptor (Homo sapiens) (UniProt P16473). Description: qHTS assay to identify small molecule antagonists of the thyroid stimulating hormone receptor (TSHR) signaling pathway (AID 1259385; calls by dose curve; further: nearly all actives have a fitted effect of over 20% in size). A digest of the protocol: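 TSHR-HEK293 cells (800/well) plated 18 h, then compounds with Ro20-1724 and TSH at 1.5 ng/mL final, 30 min at room temperature. cAMP quantified by HTRF (cAMP-d2/anti-cAMP-cryptate, 1 h); 15 concentrations in triplicate.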

The nature of assay [8]: qHTS assay to identify small molecule agonists of the estrogen receptor alpha (ER-alpha) signaling pathway in the presence of an antagonist - cell viability counter screen (AID 1259386).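 Further: cells exposed to compounds for 22 h at 37 °C before the viability read; nearly all actives have a fitted effect of over 30% in size.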 Further: potency means the concentration at half of the fitted maximal effect. The gist of the method:
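Cytotoxicity was measured in parallel with the ERE-luciferase agonist screen, in the same wells. The cells were VM7Luc4E2, which endogenously express ER-alpha, and treatment was with compounds plus 10.0nM ICI-182,780 for 22hr.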

The nature of assay [9]: qHTS assay to identify small molecule antagonists of the progesterone receptor (PR) signaling pathway - cell viability counter screen (AID 1346798). Further: series mostly up to about 92 µM; nearly all actives have a fitted effect of over 50% in size. A digest of the protocol: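 HEK293T PR-UAS-bla, 2% charcoal-stripped FBS; 4 hr pre-plate; cpd + R5020, 16 h 37C; LiveBLAzer read first; then CellTiter-Glo 30 min RT, luminescence.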
Assay [10] in a line: qHTS assay to identify small molecule agonists of the progesterone receptor (PR) signaling pathway - cell viability counter screen (AID 1346799; calls by dose curve; further: nearly all actives have a fitted effect of over 45% in size). A digest of the protocol: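 Luminescence from CellTiter-Glo, added after the beta-lactamase FRET read in the same wells, gave cytotoxicity in PR-UAS-bla HEK293T cells treated with compounds for 16 hr at 37C.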
Assay [11] is described as follows: qHTS assay to identify small molecule antagonists of the TGF-beta/Smad signaling pathway - cell viability counter screen (AID 1346824). Further: nearly all actives have a fitted effect of over 50% in size. The gist of the method:
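SBE-bla HEK 293T cells, incubated overnight, then compound plus 0.25 ng/mL TGF-beta1 (stock added) for 5 hr at 37 C. Viability was read in the same wells by CellTiter-Glo luminescence after 30 min at room temperature.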

A short description of assay [12]: qHTS assay to identify small molecule agonists of the TGF-beta/Smad signaling pathway - cell viability counter screen (AID 1346829). Further: top concentration of the series differs between compounds; nearly all actives have a fitted effect of over 45% in size. The gist of the method: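 In parallel with the Smad reporter read, viability of HEK 293T cells stably carrying SBE-bla is quantified by ATP luminescence following 5 hr compound treatment.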
Assay [13] in a line: qHTS assay to identify small molecule agonists of the TGF-beta/Smad signaling pathway (AID 1346859; active means well fitted activation curve with a large enough effect in the signal ratio in the repeat runs, not every such curve was filed as active; the % refers to the signal ratio; further: series mostly up to about 77 µM). The gist of the method: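 SBE-bla HEK 293T, 4,000 cells/well, plated o/n; cpd in DMSO, 5 hr, 37 C/5% CO2; B/G FRET substrate 2 hr RT; ex 405, em 460/530 nm.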
The target in assay [14] is Thyrotropin-releasing hormone receptor (Homo sapiens) (UniProt P34981). Nature of the assay: qHTS assay to identify small molecule antagonists of the thyrotropin-releasing hormone receptor (TRHR) signaling pathway (AID 1346877; active means well fitted inhibition curve with a large enough effect in the repeat runs, not every such curve was filed as active; further: series mostly up to about 51 µM). The gist of the method:
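Antagonism is measured as suppression of the calcium response to 1 nM TRH in TRHR-HEK293 cells that have been dye-loaded for 2 h at 37 °C after overnight plating. Each compound is tested at 15 concentrations in triplicate.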

For assay [15] the target is unchanged. Nature of the assay: qHTS assay to identify small molecule agonists of the thyrotropin-releasing hormone receptor (TRHR) signaling pathway (AID 1346891; calls by dose curve; further: series mostly up to about 58 µM). A digest of the protocol:
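Intracellular calcium rise, read as fluorescence every second for 3 min, served as the agonist signal in dye-loaded HEK293 cells expressing TRHR; each compound ran at 15 concentrations in triplicate.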

For assay [16], the target named is Androgen receptor (Homo sapiens) (UniProt P10275). Nature of the assay: qHTS assay to identify small molecule agonists of the androgen receptor (AR) signaling pathway in the presence of an antagonist (AID 1259381; calls by dose curve; further: nearly all actives have a fitted effect of over 15% in size; further: potency means the concentration at half of the fitted maximal effect). A digest of the protocol:
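Agonist-mode confirmation screen: human MDA-kb2 cells stably expressing luciferase under an MMTV promoter bearing AR and GR response elements, co-treated with 3.0uM nilutamide (final). Luminescence measured after 16hr compound incubation.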

Assay [17] has as its target Progesterone receptor (Homo sapiens) (UniProt P06401). Nature of the assay: qHTS assay to identify small molecule agonists of the progesterone receptor (PR) signaling pathway (AID 1346784; calls by dose curve; further: nearly all actives have a fitted effect of over 30% in size). The gist of the method: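 Beta-lactamase reporter read-out: after 16 hr compound treatment at 37C and a further 2 hr at room temperature with LiveBLAzer B/G FRET substrate, fluorescence was measured in PR-UAS-bla HEK 293T cells grown in 2% charcoal-stripped serum.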

Assay [18] shares this target. Description: qHTS assay to identify small molecule antagonists of the progesterone receptor (PR) signaling pathway (AID 1346795; active means well fitted inhibition curve with a large enough effect in the signal ratio in the repeat runs, not every such curve was filed as active; the % refers to the signal ratio; further: potency means the concentration at half of the fitted maximal effect). A digest of the protocol:
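Read-out is fluorescence from the LiveBLAzer B/G FRET substrate, cleaved by a UAS-controlled beta-lactamase in PR-UAS-bla HEK293T cells after 16 hr exposure to compound plus 1 nM promegestone (final), followed by 2 hr at room temperature.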

Chain of Progesterone receptor (Homo sapiens) (P06401 whole entry, looked up): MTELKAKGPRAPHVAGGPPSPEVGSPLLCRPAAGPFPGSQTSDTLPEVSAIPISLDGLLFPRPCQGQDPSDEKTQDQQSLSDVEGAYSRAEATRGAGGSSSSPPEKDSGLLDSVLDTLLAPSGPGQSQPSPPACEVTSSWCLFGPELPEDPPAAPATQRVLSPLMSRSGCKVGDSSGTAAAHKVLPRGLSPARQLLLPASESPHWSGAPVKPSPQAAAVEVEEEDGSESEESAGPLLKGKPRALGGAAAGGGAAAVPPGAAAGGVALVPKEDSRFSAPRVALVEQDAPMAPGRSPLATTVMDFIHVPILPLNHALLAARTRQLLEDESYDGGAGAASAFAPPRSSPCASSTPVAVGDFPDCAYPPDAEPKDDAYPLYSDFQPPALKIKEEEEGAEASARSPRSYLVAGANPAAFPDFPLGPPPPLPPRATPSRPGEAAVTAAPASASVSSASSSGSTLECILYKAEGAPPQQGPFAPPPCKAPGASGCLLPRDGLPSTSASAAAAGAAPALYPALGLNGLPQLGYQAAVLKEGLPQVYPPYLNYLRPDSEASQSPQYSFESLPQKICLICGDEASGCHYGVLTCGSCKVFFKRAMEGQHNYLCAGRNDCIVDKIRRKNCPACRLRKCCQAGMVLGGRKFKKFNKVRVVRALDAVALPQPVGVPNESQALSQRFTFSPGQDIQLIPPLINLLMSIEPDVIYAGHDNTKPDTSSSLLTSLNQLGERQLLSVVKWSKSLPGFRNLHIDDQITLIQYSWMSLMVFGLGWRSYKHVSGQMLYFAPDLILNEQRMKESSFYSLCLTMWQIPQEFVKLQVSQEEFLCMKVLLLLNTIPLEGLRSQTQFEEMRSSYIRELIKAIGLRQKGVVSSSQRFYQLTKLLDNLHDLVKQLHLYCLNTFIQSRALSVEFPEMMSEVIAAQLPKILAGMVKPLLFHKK
Chain of Thyrotropin-releasing hormone receptor (Homo sapiens) (P34981 whole entry, looked up): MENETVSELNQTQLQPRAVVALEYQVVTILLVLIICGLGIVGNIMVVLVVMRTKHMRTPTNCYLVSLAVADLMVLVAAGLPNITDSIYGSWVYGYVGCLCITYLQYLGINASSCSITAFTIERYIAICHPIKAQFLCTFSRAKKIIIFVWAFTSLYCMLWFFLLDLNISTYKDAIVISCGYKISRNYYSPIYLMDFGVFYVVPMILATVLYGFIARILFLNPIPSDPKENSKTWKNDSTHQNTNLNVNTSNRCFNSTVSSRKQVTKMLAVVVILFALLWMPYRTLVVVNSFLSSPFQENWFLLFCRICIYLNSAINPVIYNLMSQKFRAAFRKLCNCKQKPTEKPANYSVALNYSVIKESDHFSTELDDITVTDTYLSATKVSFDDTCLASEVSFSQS
Chain of Estrogen receptor (Homo sapiens) (P03372 whole entry, looked up): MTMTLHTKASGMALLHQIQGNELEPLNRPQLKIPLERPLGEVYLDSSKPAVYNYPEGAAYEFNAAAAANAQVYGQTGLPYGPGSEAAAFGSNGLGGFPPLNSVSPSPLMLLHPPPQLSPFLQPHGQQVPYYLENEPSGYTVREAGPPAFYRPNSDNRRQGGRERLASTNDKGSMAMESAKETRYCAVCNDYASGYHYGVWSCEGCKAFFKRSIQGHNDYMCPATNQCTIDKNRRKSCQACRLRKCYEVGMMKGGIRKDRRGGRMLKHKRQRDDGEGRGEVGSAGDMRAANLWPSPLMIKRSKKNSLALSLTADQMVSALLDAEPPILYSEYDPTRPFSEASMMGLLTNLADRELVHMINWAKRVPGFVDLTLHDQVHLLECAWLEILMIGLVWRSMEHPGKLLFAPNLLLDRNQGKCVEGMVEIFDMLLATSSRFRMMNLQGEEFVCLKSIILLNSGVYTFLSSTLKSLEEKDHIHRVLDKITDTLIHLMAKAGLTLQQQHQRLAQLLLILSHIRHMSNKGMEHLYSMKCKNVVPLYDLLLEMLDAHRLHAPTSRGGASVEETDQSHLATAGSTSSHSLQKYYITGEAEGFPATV
Chain of Thyrotropin receptor (Homo sapiens) (P16473 whole entry, looked up): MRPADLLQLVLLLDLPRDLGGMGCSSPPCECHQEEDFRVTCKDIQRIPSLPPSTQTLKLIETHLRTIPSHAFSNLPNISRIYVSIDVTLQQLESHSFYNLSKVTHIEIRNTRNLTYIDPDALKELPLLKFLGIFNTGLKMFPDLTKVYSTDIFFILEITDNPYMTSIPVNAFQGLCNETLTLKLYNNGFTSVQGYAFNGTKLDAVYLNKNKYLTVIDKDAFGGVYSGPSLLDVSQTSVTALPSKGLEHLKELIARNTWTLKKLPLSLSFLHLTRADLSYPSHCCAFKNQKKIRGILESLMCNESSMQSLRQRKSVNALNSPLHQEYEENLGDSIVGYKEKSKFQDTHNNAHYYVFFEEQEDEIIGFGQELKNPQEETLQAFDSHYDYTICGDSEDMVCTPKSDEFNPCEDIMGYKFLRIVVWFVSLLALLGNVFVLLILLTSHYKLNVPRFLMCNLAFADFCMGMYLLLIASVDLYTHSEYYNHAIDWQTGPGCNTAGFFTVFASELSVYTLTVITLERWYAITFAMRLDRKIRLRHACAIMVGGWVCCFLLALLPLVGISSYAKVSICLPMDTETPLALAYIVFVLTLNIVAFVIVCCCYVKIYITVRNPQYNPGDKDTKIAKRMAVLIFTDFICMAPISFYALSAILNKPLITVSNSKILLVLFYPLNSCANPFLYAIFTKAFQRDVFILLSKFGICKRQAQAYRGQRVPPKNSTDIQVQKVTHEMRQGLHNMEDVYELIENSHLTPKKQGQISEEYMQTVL
Chain of Androgen receptor (Homo sapiens) (P10275 whole entry, looked up): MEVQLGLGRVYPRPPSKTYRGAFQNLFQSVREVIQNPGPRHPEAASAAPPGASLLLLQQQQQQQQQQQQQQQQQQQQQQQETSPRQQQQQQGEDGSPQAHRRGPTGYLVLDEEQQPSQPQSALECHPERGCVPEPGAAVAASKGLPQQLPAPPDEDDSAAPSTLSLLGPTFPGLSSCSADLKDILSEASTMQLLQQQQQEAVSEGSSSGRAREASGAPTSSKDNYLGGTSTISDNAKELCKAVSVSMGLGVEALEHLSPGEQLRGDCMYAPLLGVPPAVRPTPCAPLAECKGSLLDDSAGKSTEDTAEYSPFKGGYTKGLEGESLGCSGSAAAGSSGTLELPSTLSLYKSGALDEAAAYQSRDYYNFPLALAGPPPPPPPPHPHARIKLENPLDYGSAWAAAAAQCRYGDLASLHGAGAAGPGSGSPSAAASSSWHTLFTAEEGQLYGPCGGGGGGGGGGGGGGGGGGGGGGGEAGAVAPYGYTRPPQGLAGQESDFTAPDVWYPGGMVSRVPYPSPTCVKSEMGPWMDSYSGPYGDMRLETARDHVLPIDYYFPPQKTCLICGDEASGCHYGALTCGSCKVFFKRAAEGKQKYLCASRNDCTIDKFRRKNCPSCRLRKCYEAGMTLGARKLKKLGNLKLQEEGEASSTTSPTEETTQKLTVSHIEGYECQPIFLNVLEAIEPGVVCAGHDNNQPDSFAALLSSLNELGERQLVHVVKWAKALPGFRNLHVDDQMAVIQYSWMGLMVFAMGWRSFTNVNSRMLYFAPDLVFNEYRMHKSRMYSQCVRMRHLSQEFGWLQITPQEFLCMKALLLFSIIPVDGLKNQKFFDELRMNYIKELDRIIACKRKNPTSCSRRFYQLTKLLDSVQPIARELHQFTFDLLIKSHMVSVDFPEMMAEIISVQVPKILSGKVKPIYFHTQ

Consider `ClCCOCCOCCCl`, for which the Potency entry in assay [1], in assay [2], in assay [3], in [4], in assay [5] and in assay [6] was “inactive” in each case. The Potency entry in assay [7], in assay [8], in assay [9], in assay [10], in assay [11] and in assay [13] was “inactive” each time. Besides, the Potency result in [15] is “inactive”. The call in [12] and in [14] was inactive.

Regarding `Cc1nn(C)c(Oc2ccccc2)c1/C=N/OCc1ccc(C(=O)OC(C)(C)C)cc1`, the results for the Potency in assay [1], in assay [2] and in [8] were 0.0273 µM (active), 0.0306 µM (active) and 0.0863 µM (active), respectively. Further, the Potency result in [3], in assay [16], in [4], in [5], in assay [6] and in [9] was “inactive” in each case. The Potency result in assay [11] and in [13] was “inactive” in each case. In addition, the compound was classed as inactive in [12] and in assay [14].

Consider `COCCCN1CCC(NC(=O)c2cc(Cl)c(N)c3c2OCC3)CC1`, for which the Potency entry in assay [1], in assay [2], in [3], in assay [4], in assay [6] and in assay [7] was “inactive” throughout. Besides, the Potency result in assay [8], in assay [17], in [18], in assay [9], in assay [10] and in [11] was “inactive” throughout. Also, in assay [13], the Potency entry was “inactive”. For the same compound, in assay [12], the result was inactive.

Turning to `Cc1oc2c(NC(=O)c3c(Cl)cccc3Cl)cccc2c1C(C)(C)O`, the Potency is 8.63 µM (active) in [1], 21.7 µM (active) in [2], 30.6 µM (active) in [3] and 24.3 µM (active) in [18]. The Potency result in assay [5], in assay [6], in assay [7], in assay [8], in assay [9] and in [11] was “inactive” throughout. Besides, the Potency entry in [13] and in assay [15] was “inactive” throughout. Further, the compound was classed as inactive in [12] and in assay [14].

As to `CCN(CC)CCOC(=O)C(Cc1cccc2ccccc12)CC1CCCO1` (stereo not given), the Potency entry in assay [1], in assay [2], in assay [4], in [6], in assay [17] and in assay [18] was “inactive” in each case. Further, the Potency entry in assay [9], in assay [11], in [13] and in assay [15] was “inactive” each time. The compound was called inactive in assay [12] and in assay [14].

Regarding `CN(C)c1ccc(CCO)cc1`, the Potency result in [1], in assay [3], in [4], in assay [5], in assay [6] and in assay [8] was “inactive” each time. For the same compound, the Potency entry in [17], in assay [10], in [11] and in assay [13] was “inactive” each time. Also, the outcome in assay [12] was inactive.

Turning to `OC(C#CCN1CCCC1)(c1ccccc1)c1ccccc1`, the Potency in assay [1] is 3.76 µM (active). Moreover, the Potency result in assay [2], in [3], in assay [6], in [7], in assay [8] and in [17] was “inactive” throughout. For the same compound, the Potency result in assay [18], in assay [9], in [10], in assay [11], in assay [13] and in assay [15] was “inactive” each time. For the same compound, the compound was called inactive in [12].

For `C[C@@H]1C[C@H]2[C@@H]3CCC4=CC(=O)C=C[C@]4(C)[C@@]3(F)[C@@H](O)C[C@]2(C)[C@@]1(O)C(=O)COC(=O)c1ccncc1`, the Potency entry in assay [1], in [4], in assay [5], in assay [6], in assay [8] and in assay [9] was “inactive” in each case. Further, the Potency result in assay [10], in assay [11] and in [13] was “inactive” throughout. Moreover, the Potency is 29.8 µM (active) in [3] and 0.0067 µM (active) in assay [16]. Moreover, the compound was classed as inactive in assay [12].

Consider `C=CC(=O)OCCOCCOC(=O)C=C`, for which the Potency is 4.88 µM (active) in assay [1], 61.4 µM (active) in [2] and 24.4 µM (active) in assay [3]. Further, the Potency result in assay [5], in [6], in assay [7], in assay [13] and in assay [15] was “inactive” throughout. Further, the outcome in [12] and in [14] was inactive.
